Experimental data published in PubChem BioAssay.
Active and inactive are the calls of the source. Unless noted, the rule behind the calls is not given here.

What was measured:
[1] = system: Wnt5a (protein binding on small-molecule microarray); assay: small molecules binding Wnt5a protein – biophysical, small-molecule microarray, 635/667 nm fluorescence, primary screen (AID 1142); conditions: 635 nm fluorescence, higher = more signal;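 note: fluorescence read at 667 nm with signal to noise per printed feature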
[2] = ATP-based viability of Huh7 replicon cells – cell-based, CellTiter-Glo luminescence, basal, 48 h, cytotoxicity control for HCV replication inhibitor project, primary screen (AID 1143); conditions: higher = more signal, called active from +8 up or from −8 down;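 note: Huh7 hepatoma cells carrying a hepatitis C replication reporter with no stimulus; test concentration not given here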
[3] = Pseudomonas biofilm growth suppression – PAO1 strain, BacTiter-Glo luminescence, LB-PBS, primary screen (AID 1144); conditions: P. aeruginosa PAO1 biofilm, 12 h, higher = more signal
[4] = basal CRE-LacZ reporter activity in PC12 – cell-based, unstimulated, primary screen (AID 1145); conditions: no forskolin, luminescence, 4.5 h, higher = more signal, called active from +8 up or from −8 down
[5] = forskolin-driven CRE-LacZ activity in PC12 – cell-based, CRE-LacZ reporter, forskolin-stimulated, primary screen (AID 1146); conditions: luminescence, 4.5 h, higher = more signal, called active from +8 up or from −8 down;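 note: PC12 cells with 6xCRE LacZ reporter stimulated by forskolin 10 µM; beta-galactosidase reporter signal reflecting CREB driven transcription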
[6] = molecular target: Streptavidin (Streptomyces avidinii) (UniProt P22629); assay: compounds binding control protein streptavidin – biophysical, small-molecule microarray, 635/667 nm fluorescence, artefact control for SMM compound annotation, primary screen (AID 1147); conditions: higher = more signal;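 note: signal reflects streptavidin binding to arrayed compounds as a control protein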
Sequence of Streptavidin (Streptomyces avidinii) (P22629 whole entry, looked up): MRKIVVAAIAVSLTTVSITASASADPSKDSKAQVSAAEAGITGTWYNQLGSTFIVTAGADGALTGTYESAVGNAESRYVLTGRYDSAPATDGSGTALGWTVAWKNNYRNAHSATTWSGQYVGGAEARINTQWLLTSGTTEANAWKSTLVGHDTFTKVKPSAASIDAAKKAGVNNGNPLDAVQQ

[7] = probe aInhba binding on compound microarray – biochemical, small-molecule microarray, 635/667 nm fluorescence, primary screen (AID 1148); conditions: higher = more signal;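 note: score merges 667nm spot fluorescence with signal-to-noise for antibody binding to printed compounds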
Torsin-1A (Homo sapiens) [8] = molecular target: Torsin-1A (Homo sapiens) (UniProt O14656); assay: TOR1A wild-type binding on microarray – cell lysate, small-molecule microarray, lysate, 635/667 nm, primary screen (AID 1149); conditions: COS7 hTOR1A-WT lysate, 635 nm fluorescence, higher = more signal
Sequence of Torsin-1A (Homo sapiens) (O14656 whole entry, looked up): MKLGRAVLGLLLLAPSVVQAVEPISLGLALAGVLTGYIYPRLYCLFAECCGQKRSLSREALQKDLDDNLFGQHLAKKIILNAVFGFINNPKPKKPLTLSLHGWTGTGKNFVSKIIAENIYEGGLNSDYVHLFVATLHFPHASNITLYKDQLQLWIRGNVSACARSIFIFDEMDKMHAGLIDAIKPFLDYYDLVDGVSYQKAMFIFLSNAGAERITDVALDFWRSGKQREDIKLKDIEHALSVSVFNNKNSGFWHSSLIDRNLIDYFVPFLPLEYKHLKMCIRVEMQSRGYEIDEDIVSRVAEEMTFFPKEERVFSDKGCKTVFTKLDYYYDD

Torsin-1A (Homo sapiens) [9] = molecular target: Torsin-1A (Homo sapiens) (UniProt O14656); assay: torsin A mutant lysate binding on microarrays – cell lysate, small-molecule microarray, COS7 lysate, 635/667 nm fluorescence, primary screen (AID 1150); conditions: COS7 hTOR1A mutant lysate, 635 nm fluorescence, higher = more signal;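 note: score pools 667 nm emission and signal to noise measuring lysate protein binding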
[10] = system: Sonic hedgehog protein (Shh); assay: Sonic hedgehog microarray binding compounds – biochemical, small-molecule microarray, 635/667 nm fluorescence, primary screen (AID 1151); conditions: 635 nm fluorescence, higher = more signal;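 note: Shh protein binding to compounds spotted on small-molecule microarray slides; score combines spot fluorescence intensity with signal-to-noise across triplicate slides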
[11] = optical density shifts of acrAB sulA E. coli – strain DRC41, OD650, 48 h, E. coli filamentation inducer project, primary screen (AID 1152); conditions: higher = more signal, called active from +8 up or from −8 down;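 note: E. coli MC1000 strain DRC41 lacking acrAB efflux pump and sulA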
[12] = probe aLefty1 binding on compound microarray – biochemical, small-molecule microarray, 635/667 nm fluorescence, primary screen (AID 1153); conditions: higher = more signal;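 note: score merges spot fluorescence with signal-to-noise ratio from the scanned slide images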
[13] = plasmodial surface anion channel blockers, osmotic lysis – cell-based, P. falciparum Indochina, OD700, 1 h, primary screen (AID 1154); conditions: P. falciparum Indochina infected RBC osmotic lysis, higher = more signal, called active from +8 up or from −8 down
[14] = plasmodial surface anion channel blockers, osmotic lysis – cell-based, P. falciparum Indochina, OD700, 2 h, primary screen (AID 1155);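 note: lysis reports solute entry through the parasite surface anion channel PSAC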; conditions: P. falciparum Indochina infected erythrocytes, higher = more signal, called active from +8 up or from −8 down
[15] = changes in parasitized red cell lysis, either direction – P. falciparum Indochina, OD700, 3 h, PSAC antagonist project, primary screen (AID 1156); conditions: P. falciparum-infected erythrocytes, osmotic lysis, higher = more signal, called active from +8 up or from −8 down
[16] = plasmodial surface anion channel blockers, osmotic lysis – cell-based, P. falciparum Indochina, OD700, 18 h, primary screen (AID 1157); conditions: P. falciparum Indochina infected erythrocytes, osmotic lysis OD700, 18 h; higher = more signal, called active from +8 up or from −8 down
[17] = S6 kinase pathway phospho-S6 level changes – cell-based, A549, cytoblot, luminescence, serum-stimulated, primary screen (AID 1158); conditions: 5 h, higher = more signal;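 note: serum-stimulated A549 lung adenocarcinoma cells; signal is phosphorylated S6 detected by cytoblot immunostaining with HRP secondary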
[18] = molecular target: NADPH oxidase 2 (Homo sapiens) (UniProt P04839); assay: compounds shifting NOX2 Amplex Red fluorescence – cell-based, HEK293-NOX2, PMA-stimulated, NOX inhibitor project, primary screen (AID 1159); conditions: 45 min, higher = more signal, called active from +8 up or from −8 down; note: test concentration not given here
Sequence of NADPH oxidase 2 (Homo sapiens) (P04839 whole entry, looked up): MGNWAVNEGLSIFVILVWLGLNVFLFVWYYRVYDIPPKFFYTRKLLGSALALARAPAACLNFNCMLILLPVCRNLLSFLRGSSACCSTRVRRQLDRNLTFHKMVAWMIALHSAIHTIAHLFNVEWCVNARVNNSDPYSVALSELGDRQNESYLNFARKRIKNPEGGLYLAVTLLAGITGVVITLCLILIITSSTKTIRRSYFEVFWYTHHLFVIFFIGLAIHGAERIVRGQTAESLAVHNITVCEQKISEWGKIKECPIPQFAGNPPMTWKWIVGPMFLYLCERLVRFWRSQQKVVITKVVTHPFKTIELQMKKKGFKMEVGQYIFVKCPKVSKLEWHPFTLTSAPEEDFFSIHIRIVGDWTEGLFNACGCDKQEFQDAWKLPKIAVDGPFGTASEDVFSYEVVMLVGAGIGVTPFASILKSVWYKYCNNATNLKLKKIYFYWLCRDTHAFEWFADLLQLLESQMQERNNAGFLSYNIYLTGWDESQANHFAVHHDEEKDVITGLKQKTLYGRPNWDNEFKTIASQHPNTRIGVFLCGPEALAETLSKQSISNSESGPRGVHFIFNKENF

[19] = molecular target: NADPH oxidase 4 (Homo sapiens) (UniProt Q9NPH5); assay: compounds shifting NOX4 Amplex Red fluorescence – cell-based, HEK293-NOX4, tetracycline-induced, NOX inhibitor project, primary screen (AID 1160); conditions: HEK293-NOX4, Amplex Red H2O2 fluorescence, 45 min; higher = more signal, called active from +8 up or from −8 down
Sequence of NADPH oxidase 4 (Homo sapiens) (Q9NPH5 whole entry, looked up): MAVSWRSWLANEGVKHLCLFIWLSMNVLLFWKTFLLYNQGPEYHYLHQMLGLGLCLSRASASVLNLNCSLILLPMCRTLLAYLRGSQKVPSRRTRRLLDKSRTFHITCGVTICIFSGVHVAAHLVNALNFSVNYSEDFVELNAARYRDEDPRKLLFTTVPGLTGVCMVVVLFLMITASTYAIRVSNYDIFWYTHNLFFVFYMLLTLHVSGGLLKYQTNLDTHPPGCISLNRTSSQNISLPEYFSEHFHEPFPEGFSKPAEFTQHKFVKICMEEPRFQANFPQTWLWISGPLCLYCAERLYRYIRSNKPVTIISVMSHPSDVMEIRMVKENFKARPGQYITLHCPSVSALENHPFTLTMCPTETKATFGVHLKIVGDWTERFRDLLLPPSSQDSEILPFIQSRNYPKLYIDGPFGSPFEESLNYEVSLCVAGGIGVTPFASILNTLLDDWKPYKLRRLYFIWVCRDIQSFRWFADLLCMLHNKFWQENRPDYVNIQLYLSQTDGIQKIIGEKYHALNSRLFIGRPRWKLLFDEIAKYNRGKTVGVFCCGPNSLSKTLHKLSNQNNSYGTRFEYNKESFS

[20] = molecular target: NADPH oxidase 5 (Homo sapiens) (UniProt Q96PH1); assay: compounds shifting NOX5 Amplex Red fluorescence – cell-based, HEK293-NOX5, NOX inhibitor project, primary screen (AID 1161); conditions: HEK293-NOX5, ionomycin, 45 min, higher = more signal
Sequence of NADPH oxidase 5 (Homo sapiens) (Q96PH1 whole entry, looked up): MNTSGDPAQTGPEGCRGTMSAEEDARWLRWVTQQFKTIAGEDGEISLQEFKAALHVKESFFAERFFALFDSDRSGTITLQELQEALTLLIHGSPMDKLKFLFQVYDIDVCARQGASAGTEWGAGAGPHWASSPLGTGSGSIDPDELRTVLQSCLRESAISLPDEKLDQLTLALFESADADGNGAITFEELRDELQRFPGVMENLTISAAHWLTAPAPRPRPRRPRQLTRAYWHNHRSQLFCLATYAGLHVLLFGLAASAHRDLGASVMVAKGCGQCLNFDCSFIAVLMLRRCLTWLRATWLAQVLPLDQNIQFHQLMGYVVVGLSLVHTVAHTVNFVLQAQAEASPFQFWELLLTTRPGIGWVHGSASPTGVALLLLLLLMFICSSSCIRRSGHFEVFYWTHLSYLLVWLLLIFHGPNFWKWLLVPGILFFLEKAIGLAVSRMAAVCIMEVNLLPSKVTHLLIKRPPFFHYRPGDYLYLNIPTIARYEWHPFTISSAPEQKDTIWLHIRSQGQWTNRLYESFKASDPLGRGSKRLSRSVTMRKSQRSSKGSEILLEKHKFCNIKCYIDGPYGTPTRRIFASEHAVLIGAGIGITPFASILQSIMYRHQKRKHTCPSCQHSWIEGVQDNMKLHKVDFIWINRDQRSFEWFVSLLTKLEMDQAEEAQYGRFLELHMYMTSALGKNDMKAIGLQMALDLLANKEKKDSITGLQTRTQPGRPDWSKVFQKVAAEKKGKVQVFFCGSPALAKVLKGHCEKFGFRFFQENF

Row | Compound | composite z-score [1] | z-score [2] | z-score [3] | z-score [4] | z-score [5] | composite z-score [6] | composite z-score [7] | composite z-score (Torsin-1A (Homo sapiens) [8]) | composite z-score (Torsin-1A (Homo sapiens) [9]) | composite z-score [10] | z-score [11] | composite z-score [12] | z-score [13] | z-score [14] | z-score [15] | z-score [16] | z-score [17] | z-score [18] | z-score [19] | z-score [20]
1 | C=C(C(=O)CC[C@@H](OC(C)=O)c1ccc(OCCO)cc1)C(C)C | 0.177 | 0.118 (inactive) | -0.73 (inactive) | 1.68 (inactive) | 1.05 (inactive) | -0.41 | -0.148 | 0.698 | 1.02 | 0.0191 | 0.0045 (inactive) | -0.142 | 3.04 (inactive) | 0.584 (inactive) | 0.652 (inactive) | 0.332 (inactive) | -0.579 | -1.37 (inactive) | -1.21 (inactive) | -1.77
2 | COCCn1c(C(=O)N2CCCC2)cc2c1C[C@H]1CN(C(=O)c3ccccc3)[C@@](Cc3ccc(OC)cc3)(C(=O)OC)[C@@H]21 | 0.644 | -1.54 (inactive) | -0.2 (inactive) | -0.751 (inactive) | 0.699 (inactive) | 2.01 | 0.739 | -0.141 | 1.29 | -0.89 | 0.223 (inactive) | 1.15 | 2.9 (inactive) | -0.51 (inactive) | -0.778 (inactive) | -1.96 (inactive) | 2.69 | 0.121 (inactive) | 0.435 (inactive) | -4.54
3 | CCOC(=O)N1C(c2ccc(OCCCO)cc2)=NC(C(=O)OC)N1C(=O)OCC (stereo not given) | 0.506 | -2.41 (inactive) | -1.33 (inactive) | 0.139 (inactive) | 0.666 (inactive) | 0.829 | 0.0614 | 0.497 | 0.36 | 1.13 | 1.28 (inactive) | 0.371 | 20.5 (active) | 2.44 (inactive) | 0.873 (inactive) | -1.07 (inactive) | 1.02 | -1.43 (inactive) | 0.403 (inactive) | 0.203
4 | COc1ccc(C#Cc2ccc3c(c2)[C@]2(C(=O)N3)[C@H](C(=O)N3CCN(c4ncccn4)CC3)[C@H]3C(=O)O[C@H](c4ccccc4)[C@H](c4ccccc4)N3[C@@H]2c2ccc(O)cc2)cc1 | 0.205 | -0.629 (inactive) | -0.747 (inactive) | 0.775 (inactive) | -0.612 (inactive) | 1.04 | 0.13 | -0.0852 | 0.231 | 0.88 | -0.475 (inactive) | 0.583 | 1.5 (inactive) | 1.59 (inactive) | 0.474 (inactive) | 0.686 (inactive) | -0.2 | 1.25 (inactive) | -0.171 (inactive) | -0.146
5 | CCOC(=O)C1=CC[C@@H](c2cccc(Cl)c2)N(S(=O)(=O)c2ccc(C)cc2)[C@H]1c1ccc(C#N)cc1 | 0.473 | -1.1 (inactive) | 0.494 (inactive) | -0.228 (inactive) | 0.119 (inactive) | 1.15 | 0.0627 | 0.384 | 0.788 | 0.741 | -1.41 (inactive) | 0.514 | 1.53 (inactive) | 1.34 (inactive) | 0.0178 (inactive) | 0.729 (inactive) | -0.438 | 0.827 (inactive) | 1.2 (inactive) | 0.639
6 | COc1ccc([Si](C)(C)[C@@H]2[C@@H](CCO)O[C@]3(C(=O)N(Cc4ccccc4)c4ccc(N(C=O)c5ccccc5)cc43)[C@H]2C)cc1 | 0.155 | -5.23 (inactive) | -1.1 (inactive) | 4.18 (inactive) | -0.336 (inactive) | -0.0047 | -0.0762 | 0.353 | 0.188 | 1.26 | 0.601 (inactive) | 0.0355 | 2.8 (inactive) | 2.37 (inactive) | 1.09 (inactive) | 1.87 (inactive) | 0.418 | 0.337 (inactive) | 1.06 (inactive) | 2.49
7 | CCCNC(=O)[C@@]1(C)c2ccccc2C(=O)N(Cc2cc(F)cc(C(F)(F)F)c2)[C@H]1c1ccc(CO)cc1 | -0.283 | -3.38 (inactive) | -1.09 (inactive) | 0.208 (inactive) | -0.173 (inactive) | -0.767 | -0.175 | -2.08 | 0.779 | 0.011 | 0.119 (inactive) | -0.252 | 7.04 (inactive) | 0.576 (inactive) | 1.03 (inactive) | 0.644 (inactive) | 0.324 | -1.29 (inactive) | -1.51 (inactive) | -2.07
8 | C=CCN1C(=O)[C@]2(COC(c3ccc(OCCCO)cc3)=N2)Cc2ccccc21 | 0.258 | -3.34 (inactive) | -1.18 (inactive) | 1.8 (inactive) | -1.3 (inactive) | -0.554 | 0.167 | 0.689 | 0.277 | 0.169 | 0.773 (inactive) | 0.228 | 23.7 (active) | 7.4 (inactive) | 3.23 (inactive) | 0.181 (inactive) | 1.3 | -2.29 (inactive) | 0.0437 (inactive) | -2.56
